High-throughput results as filed in PubChem BioAssay.
In the library only some 27% were active in any assay of this set; here they are far more common.
CYP2C19 activ – activators of human cytochrome P450 2C19. P33261. 96,000 tested, under 10 active. recombinant CYP2C19, luciferin-H EGE luminescence; hits give high values; 0 = fully inhibited enzyme, 1 = untreated enzyme. activation factor at 5 µM. AID 1025;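 active means activation factor of at least 2 at 5 µM in the primary screen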;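 further: 0 = wells with 2.5 mM tranylcypromine and 1 = vehicle-only wells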
CYP2C9 inhib – inhibitors of human CYP2C9 | CYP2C9 Supersomes, luciferin-H conversion, luminescence | 20% of 96,000 active | AID 777 | inhibition, % at 5 µM;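 active means blocking of liver enzyme CYP2C9 beyond about 50% at 5 µM, limit read from the data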
Target sequence (P11712 whole entry, looked up): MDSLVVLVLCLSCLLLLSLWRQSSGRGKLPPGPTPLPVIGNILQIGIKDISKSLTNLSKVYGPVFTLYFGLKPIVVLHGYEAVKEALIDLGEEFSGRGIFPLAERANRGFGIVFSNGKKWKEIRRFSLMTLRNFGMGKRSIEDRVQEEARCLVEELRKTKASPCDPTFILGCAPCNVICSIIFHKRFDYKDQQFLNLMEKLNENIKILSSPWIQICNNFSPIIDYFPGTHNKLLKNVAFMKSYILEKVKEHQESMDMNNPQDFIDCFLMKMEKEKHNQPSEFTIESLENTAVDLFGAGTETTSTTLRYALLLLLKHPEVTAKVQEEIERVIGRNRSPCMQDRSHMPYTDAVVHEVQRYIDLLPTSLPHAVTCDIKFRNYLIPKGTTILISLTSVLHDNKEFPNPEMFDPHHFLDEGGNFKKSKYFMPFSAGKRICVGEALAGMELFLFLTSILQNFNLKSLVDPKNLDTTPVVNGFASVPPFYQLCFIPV
CYP2C19 inhib – inhibitors of human CYP2C19. CYP2C19 Supersomes, luciferin-H EGE luminescence, 30 min. AID 778. P33261. 21% of 96,000 active. inhibition, % at 5 µM;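 active means CYP2C19 inhibition above a set limit at 5 µM in the primary screen, cut at about 50% in these data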;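 further: plate controls were negative control wells for no effect and 2.5 mM tranylcypromine positive control for full effect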
Cav3 T inh – human Cav3.2 channel inhibition, primary screen; O95180; Cav3.2-expressing cells, Fluo-4 calcium fluorescence FDSS; hits give low values; B-score at 10 µM; 4% of 100,000 active; AID 449739;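 active means single-dose well whose peak fluorescence ratio is a statistical outlier from its plate by either plate-standardised score or position-corrected B-score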
CYP2C9 activ – activators of human CYP2C9. 1.4% of 96,000 active. activation factor at 5 µM. P11712. recombinant CYP2C9, luciferin-H conversion, luminescence; hits give high values; factor 1 = untreated enzyme, 0 = blocked;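 active means activation factor of 2 or more for CYP2C9 at a 5 µM dose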;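 further: 0 = sulfaphenazole-blocked wells and 1 = vehicle-only wells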
* marks the source's active call; other numbers are inactive results; . = no result shown.

SMILES | CYP2C19 activ | CYP2C9 inhib | CYP2C19 inhib | Cav3 T inh | CYP2C9 activ
C=CCNc1ccc(F)c(F)c1N1CCCCCC1=O | 0.8 | -60 | 15 | 0.14 | 1.6
COc1ccc2nc(NC(=O)CNS(=O)(=O)c3cccs3)sc2c1 | 0.4 | 7 | 64* | -0.86 | 0.9
Cc1cccc(N2CCN(C(=O)C(NS(=O)(=O)c3cccs3)c3ccccc3)CC2)c1C (centres undefined) | 0.8 | 2 | 22 | -2.7 | 1
COc1ccc(Cl)cc1NC(=O)c1ccoc1C | 0.9 | -165 | 15 | -1.5 | 2.6*
O=C(CN1CCOCC1)Nc1ncccn1 | 0.9 | -8 | 9 | -0.85 | 1.1
Cc1cc(C)c(S(=O)(=O)N2CCN(c3ccc([N+](=O)[O-])c(NCC4CCCO4)c3)CC2)c(C)c1 (centres undefined) | 0.6 | 56* | 36 | -1.3 | 0.4
CC(C)Cn1c(SCC(=O)c2ccc(Cl)s2)nnc1-c1ccco1 | 0.3 | 72* | 67* | -5.6* | 0.3
Cn1c(=O)c2c(nc(OCc3cccnc3)n2Cc2c(F)cccc2Cl)n(C)c1=O | 0.8 | 52* | 17 | 2.8 | 0.5
O=C(CCN1CCCC1)Nc1cccc(Br)c1 | 1.1 | 1 | -7 | 1.5 | 1
O=C(Nc1ccccc1F)c1ccc(S(=O)(=O)NCC2CCCO2)cc1 (centres undefined) | 1 | 9 | -1 | -0.0087 | 0.9
Cc1ccc(NC(=O)N2CCC(=O)N2)cc1 | 1.1 | -5 | -10 | -0.02 | 1
Cc1ccccc1OCC(=O)Nc1sc(C(=O)Nc2cccc(C)c2C)c(C)c1C#N | 0.9 | 27 | 12 | 0.081 | 0.7
COc1ccc(N2CCN(c3nc(NC(C)(C)C)nc(N4CCCCC4)n3)CC2)cc1 | 0.8 | 46 | 17 | -3.7 | 0.5
CCC(Sc1ccc2nnc(-c3ccc(F)cc3)n2n1)C(=O)OC (centres undefined) | 0.7 | 61* | 27 | 0.035 | 0.4
CCO[C@@H]1OC(C(=O)Nc2ccccc2)=C[C@H](c2csc3ccccc23)[C@H]1CCCO | . | . | . | -1.4 | .
CN(C)CCC(=O)c1ccc2c(c1)OCO2 | 0.9 | 2 | 9 | 1.5 | 1
CCOC(=O)CCc1cnccc1-c1cccc(OC)c1O | . | . | . | -0.18 | .
Cc1cccc(C)c1Nc1nnc(SCc2cc([N+](=O)[O-])cc3c2OCOC3)s1 | 1.1 | 51* | -5 | -2.1 | 0.5
COc1ccc(C(=O)OCCN2C(=O)c3ccccc3C2=O)cc1 | 0.1 | 72* | 93* | 0.26 | 0.3
O=C1CSC(c2cn(-c3ccccc3)nc2-c2ccc3c(c2)OCCO3)N1CCN1CCOCC1 (centres undefined) | 0.2 | 78* | 81* | -1.1 | 0.2
COc1cc(C(=O)N2CCN=C2c2ccccc2)cc(OC)c1OC | 0.6 | -6 | 41 | 0.21 | 1.1
CCOc1ccccc1-c1nn2c(Cc3ccccc3)nnc2s1 | 0.5 | -7 | 54* | -0.0038 | 1.1
CCc1ccc(-c2nc(-c3ccncc3)no2)cc1 | 0 | 84* | 99* | . | 0.2
O=C(Oc1ccccc1)c1ccc(COC(=O)c2cnccn2)cc1 | 0.6 | 56* | 45 | -0.067 | 0.4
CCOC(=O)c1nnn(-c2nonc2N)c1-c1ccc(OCC)cc1 | 0 | 89* | 99* | -1.2 | 0.1
SMILES | CYP2C19 activ | CYP2C9 inhib | CYP2C19 inhib | Cav3 T inh | CYP2C9 activ
COc1cccc(C(C(=O)NC2CCCCC2)N(CC2CCCO2)C(=O)CNC(=O)c2ccco2)c1 (centres undefined) | . | . | . | 0.12 | .
COc1ccc(NC(=O)CN(Cc2ccccc2)S(C)(=O)=O)cc1 | 0.2 | 45 | 79* | 0.35 | 0.5
c1ccc2[nH]c(CSc3nnc(-c4ccncc4)o3)nc2c1 | 0.2 | 81* | 80* | 0.0027 | 0.2
Cc1ccc(-c2ccc(/C=N/NC(=O)CN3CCCC3)o2)cc1Cl | 0.8 | 11 | 22 | 0.78 | 0.9
Fc1ccc(Cn2ccc(-c3cnc(-c4ccccc4)s3)n2)cc1 | 0.1 | 97* | 92* | -0.59 | 0
O=C(O)C1=C[C@H](c2ccc(C(F)(F)F)cc2)C[C@H](OCc2ccc(CO)cc2)O1 | . | . | . | -1.4 | .
Cc1ccc(SCC(=O)NC(=O)NCc2ccco2)cc1C | 0.7 | 46 | 28 | -6.6* | 0.5
Nc1nnnn1/N=C/c1ccc(O)cc1 | 0.3 | 84* | 68* | 0.017 | 0.2
CCOC(=O)c1ccccc1NC(=O)CN(c1cccc(OC)c1)S(C)(=O)=O | 0 | 95* | 99* | -2.1 | 0.1
Cc1onc(-c2ccccc2)c1C(=O)Nc1ccc2c(c1)OCO2 | 0 | 79* | 99* | 0.066 | 0.2
O=C(CCCSc1nc(-c2ccco2)cc(C(F)(F)F)n1)NCC1CCCO1 (centres undefined) | . | . | . | -0.76 | .
N#Cc1ccccc1NC(=O)COC(=O)CSc1nc2ccccc2o1 | 0.9 | 28 | 13 | . | 0.7
O=C(COc1ncnc2c(Cl)cc(Cl)cc12)NCCC1=CCCCC1 | 0.6 | 17 | 39 | -0.13 | 0.8
Cc1cc(OCC(F)(F)C(F)(F)C(F)(F)C(F)(F)C(F)(F)C(F)F)nc(N)n1 | 0.4 | 57* | 64* | -0.21 | 0.4
O=C1C2ON(c3ccccc3)C(c3ccccn3)C2C(=O)N1c1ccc(Br)cc1 (centres undefined) | 0.6 | 74* | 39 | -0.78 | 0.3
COc1ccc(-c2csc(N(CC3CCCO3)C(=O)c3cccs3)n2)cc1 (centres undefined) | 0.1 | 92* | 88* | -1.2 | 0.1
CCOC(=O)C1=C(C)NC(=O)NC1c1ccco1 (centres undefined) | 1.1 | -2 | -13 | 1.5 | 1
CCCCC1=CC2=C(c3ccco3)C(=O)C(C)(OC(=O)c3ccc(OC)cc3)C(=O)C2=CN1CC(C)C (centres undefined) | . | . | . | 0.31 | .
COc1ccc(NC(=O)CC2C(=O)N(c3cccc(OC)c3)C(=O)N2CCC(C)C)cc1 (centres undefined) | 0.3 | 62* | 66* | -0.61 | 0.4
Cc1c(CCO)c(=O)[nH]n1C(=O)c1ccc(F)cc1 | 0.7 | 74* | 28 | 0.32 | 0.3
Cc1nnc(SCC(=O)OC2CC(C)CCC2C(C)C)[nH]c1=O (centres undefined) | 0.7 | 88* | 32 | 0.46 | 0.1
COc1ccc2c(c1)SCCC2=O | 0.7 | 31 | 34 | 0.15 | 0.7
COc1ccc(OC)c(C2=Nn3c(nnc3-c3ccco3)SC2)c1 | 0.1 | 69* | 85* | -0.29 | 0.3
O=C(NC1CC1)C1=C[C@@H](c2coc3ccccc3c2=O)C[C@@H](OCc2ccc(CO)cc2)O1 | . | . | . | 1.9 | .
